“And” between values parts separate entries of the source, which are not always exact repeats. Equal values may be shown once. The whole screen tested about 420,000 compounds, of which about 50,000 (12%) were called active. A call without a number means that no potency is given here. About 26% were inconclusive and are not listed. The sample holds actives, similar compounds and a random draw of the others, so the mix is not that of the screen. Calls follow the shape of the dose curve; as a rule, active = well fitted inhibition curve with a large enough effect; inconclusive = small, poorly fitted or top-dose-only effect; inactive = flat fitted curve, though single readings scatter. Some structures have more than one record in an assay (separate samples or runs), and their calls can disagree.
experiment: qHTS for Inhibitors of human tyrosyl-DNA phosphodiesterase 1 (TDP1): qHTS in cells in presence of CPT; details: chicken DT40 Tdp1-/-;hTDP1 cells + 20 nM CPT, ATP luminescence, 48 h; series mostly up to 46.2 µM; also: nearly all actives have a fitted effect of over 55% in size
In short: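 Chicken DT40 Tdp1-/- cells stably complemented with human TDP1 were seeded at 400 cells/well in medium containing 20 nM camptothecin, exposed to pin-transferred compounds, and grown at 37 °C for at least 48 hr. Viability was read as ATP luminescence.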
Potency is read from the fitted curve at half-maximal effect.

SMILES	Potency	activity change, negative = growth inhibition
C=Cc1ccc(Cn2c(C(=O)OC)cc3sc(C)cc32)cc1	inactive	
CCC(=O)NCc1cc(-c2nn(C)c(=O)c3ccccc23)ccc1OC	inactive	
CCC(C)(C)C1CCC(=NNC(=O)c2ccc(Br)o2)CC1 (centres undefined)	inactive	
Cc1ccc(CNC(=O)CC(NC(=O)c2ccccc2)c2ccccc2)cc1 (centres undefined)	inactive	
O=C(O)c1ccc(Nc2nc(-c3ccccc3)c3cc(Br)ccc3n2)cc1	inactive	
Cc1ccc(CNC(=O)Cn2cnc3c(NCc4ccccc4)ncnc32)o1	18.4 µM (active)	
CC(=O)NCCC(=O)Nc1cc(S(=O)(=O)N2CCOCC2)ccc1N1CCOCC1	inactive	
CNC(=O)CN1C(=O)NC(c2ccccc2)(c2ccccc2)C1=O	inactive	
COc1ccc(NC(=O)Cn2c(-c3ccc(OC)cc3)cn(-c3ccc(C)cc3)c2=O)cc1	inactive	
Cc1c(C)c2c(OCC(=O)N[C@@H](C(=O)O)c3ccccc3)cc3c(c2oc1=O)CCC(C)(C)O3	inactive	
CC(=O)Nc1ccc(OCC(=O)NCc2ccc(C)cc2)cc1	inactive	
CCc1noc(C)c1C(=O)NNC(=O)c1ccc(F)cc1	inactive	
COc1ccc(Cl)cc1NS(=O)(=O)c1cccc(C(=O)NCC2CCCO2)c1 (centres undefined)	inactive	
O=C(COC(=O)c1ccccc1)Nc1cccc(S(=O)(=O)N2CCOCC2)c1	inactive	
Cc1ccc(F)c(NC(=O)CCOc2ccccc2C)c1	inactive	
C[C@H](CO)N1C[C@H](C)[C@@H](CN(C)S(=O)(=O)c2ccc(Oc3ccccc3)cc2)OCc2cn(nn2)CCCC1=O	inactive	
Cc1cc(C)nc(SCC(=O)c2ccc(Cl)cc2)n1	inactive	
CN(C)C(=S)N=c1ssc(=S)n1Cc1ccco1	1.64 µM (active)	
CS(=O)(=O)N(Cc1ccccc1Cl)c1ccc(C(=O)NCc2cccnc2)cc1	23.1 µM (active)	
CC1(C)Cc2c(sc(NC(=O)C(=O)N3CCOCC3)c2C#N)CO1	20.6 µM (active)	
CC(c1ccco1)N(C(=O)c1ccc(S(=O)(=O)N2CCCCC2)cc1)c1ccccn1 (centres undefined)	inactive	
COc1cc(OC)cc(C(=O)Nc2ccc3nc(Nc4cccc(C(F)(F)F)c4)cc(C)c3c2)c1	9.2 µM (active)	
Cc1cc(-c2n[nH]c(=S)n2/N=C/C(Br)=C/c2ccccc2)n[nH]1	1.64 µM (active)	
CC(C)CNS(=O)(=O)c1ccc(CCC(=O)NCc2ccc(Cl)cc2)cc1	inactive	
COc1cc(OC)c(N(C)C(=O)c2cc3c(=O)oc4ccccc4c3s2)cc1Cl	inactive	

SMILES	Potency	activity change, negative = growth inhibition
Cc1cc(Nc2ccc(N3CCOCC3)cc2)c2cccc(C)c2n1	inactive	
CCCCCCCCCCCCCCCCO	inactive	
COC(=O)[C@@H]1C[C@H](NC(=O)c2ccccc2C(F)(F)F)CN1Cc1cccc(O)c1		9.61% [at 9.04 µM] (inactive)
Cc1ccccc1-c1nc(CS(=O)(=O)CC(=O)NC(C)c2ccccc2)c(C)o1 (centres undefined)	16.4 µM (active)	
C=CCN1CN(S(=O)(=O)c2ccc(OC)cc2)c2nc3ccccc3nc21	inactive	
COC(=O)C[n+]1cccc2ccccc21	inactive	
COc1cc(Cl)c(C)cc1NC(=O)CN1CCCCCC1	inactive	
Cc1cccc(N2CC(C(=O)Nc3ccccc3N3CCCC3)CC2=O)c1C (centres undefined)	inactive	
O=C(NCC(c1ccc(Cl)cc1)N1CCOCC1)c1ccccc1F (centres undefined)	16.4 µM (active)	
COC(=O)c1sc2ncccc2c1-n1c(C)ccc1C	inactive	
CCCS(=O)(=O)NC(=O)C1(C)CCN(C(=O)c2sccc2C)C1 (centres undefined)	inactive	
O=C(Nc1ccc(Cl)cc1)C1Cc2c(-c3ccc4c(c3)OCO4)ccnc2O1 (centres undefined)	23.1 µM (active)	
Cc1ccc(S(=O)(=O)N2CCC(C(=O)N3CCCCCCC3)CC2)cc1	20.6 µM (active)	
O=C(CC1CCCCC1)NCc1ccccc1	inactive	
CCn1c(SCC(=O)N/N=C/C=C/c2ccccc2[N+](=O)[O-])nnc1-c1ccccc1	inactive	
COc1ccc(NC(=O)CSc2nnc(-c3ccccc3F)n2C2CC2)cc1S(N)(=O)=O	inactive	
O=C(NNC(=O)C1CCN(c2ncccn2)CC1)c1ccccc1	inactive	
O=C(COc1ccc(Br)cc1)OCC(=O)c1ccc[nH]1	inactive	
COc1ccc(OCC(=O)Nc2cc(C)c(Cl)cc2OC)c([N+](=O)[O-])c1	inactive	
CCc1ccc(NC(=O)NC(C)c2ccc3c(c2)OCO3)cc1 (centres undefined)	inactive	
CC(NC(=S)Nc1ccccc1)C(c1cccs1)N1CCOCC1 (centres undefined)	inactive	
Cc1cc(-c2ccc(C)c(S(=O)(=O)NC(C)Cc3ccco3)c2)on1 (centres undefined)	inactive	
O=C(OCC(=O)N1CCc2ccccc21)c1ccc([N+](=O)[O-])cc1	20.6 µM (active)	
CN(Cc1ccc(F)cc1)C(=O)COc1ccc2ccccc2c1	inactive	
COC(=O)C1=C(N)Oc2c(oc(CO)cc2=O)C1c1c(F)cccc1Cl (centres undefined)	inactive	

SMILES	Potency	activity change, negative = growth inhibition
O=C(CN(C(=O)CCC(=O)Nc1nccs1)c1ccc(F)cc1)NCc1ccc2c(c1)OCO2	inactive	
CCOC(=O)N1CCN(CCC(=O)Nc2ccccc2)CC1	inactive	
CC(C)(C)OC(=O)N1CCC(c2c(C(=O)N3CCN(c4cccc(Cl)c4)CC3)cnn2-c2cccc(Cl)c2)CC1	14.6 µM (active)	
COc1ccc(NS(=O)(=O)c2ccc(C)c(C(=O)NNC(=O)c3csc(N4CCOCC4)n3)c2)cc1	inactive	
CC(=O)Nc1ccccc1Sc1ccc2c3c(cccc13)C(=O)N(c1ccc(C)cc1)C2=O	11.6 µM (active)	
COc1cccc(-c2ccc3c(c2)N(Cc2ccccc2OC)C(=O)C(C)S3)c1 (centres undefined)	25.9 µM (active)	
C=C(C)C1CC=C(CO)CC1 (centres undefined)	inactive	
O=C(Nc1ccccc1)c1nnsc1S(=O)(=O)c1ccc(Cl)cc1	4.61 µM (active)	
O=C(Nc1cccc(NC(=O)c2cccc(F)c2)c1)c1ccccc1	inactive	
CCOC(=O)C1CCCN(S(=O)(=O)c2ccc3c(c2)C(C)(C)C(=O)N3C)C1 (centres undefined)	inactive	
COc1ccc(Cc2nc3ccc(C(=O)NCc4ccccc4C)cc3o2)cc1	20.6 µM (active)	
CC(NC(=S)NC1CCCCC1)C(c1ccccc1)N1CCOCC1 (centres undefined)	inactive	
CCN1/C(=C/C(=S)Nc2ccccc2)Sc2ccccc21	inactive	
COc1cc(N=Cc2c(O)c3ccccc3oc2=O)c(OC)cc1Cl	inactive	
CCCc1cc(=O)[nH]c(SCC(=O)N2C(C)CCCC2C)n1 (centres undefined)	inactive	
COc1cccc(CN(C)CC(=O)Nc2ccccc2C(=O)Nc2ccccc2)c1	inactive	
CC1CC1C(=O)OCC(=O)c1c(N)n(C)c(=O)n(C)c1=O (centres undefined)	inactive	
O=C(NCc1ccncc1)C(=O)NCc1ccco1	inactive	
Cc1cnc(C(=O)N2CCOc3ccc(CN4CCCC(C(=O)c5cccnc5)C4)cc3C2)[nH]1 (centres undefined)		-10% [at 9.04 µM] (inactive)
CCNC(=O)N1c2ccccc2Sc2ccccc21	inactive	
NC(=O)C1CCN(C(=O)CC2C(=O)NCCN2Cc2cccc(Oc3ccccc3)c2)CC1 (centres undefined)	inactive	
Nc1ncnc2c1ncn2[C@@H]1O[C@H](C(=O)NS(=O)(=O)c2c(Cl)nc3sccn23)[C@@H](O)[C@H]1O	inactive	
COc1ccc(N2CC(C(=O)N[C@@H](C)C(=O)N3CCCCC3)CC2=O)cc1 (some centres undefined)	inactive	
O=C(COc1ccc(S(=O)(=O)N2CCOCC2)cc1Cl)N1CCOCC1	inactive	
O=C(NNC(=O)c1cccc(S(=O)(=O)Nc2ccc(Cl)cc2)c1)c1ccc(=O)[nH]c1	inactive	

SMILES	Potency	activity change, negative = growth inhibition
CC(C)CC(=O)Nc1nnc(S(=O)(=O)N(C)c2ccc(Cl)cc2)s1	inactive and 146 nM (active)	
CCCC(=O)Nc1nc2ccc(NC(=O)c3cccnc3)cc2s1	9.2 µM (active)	
C/C(=N/NC(=O)CCc1ccccc1)c1ccco1	inactive	
Cn1c(=O)[nH]c(=O)c2c1[nH]c(=S)n2Cc1ccccc1	inactive	
CCOc1nc(NCCN2CCOCC2)nc(Nc2ccc(C)cc2)n1	inactive	
CC(C)N1CCc2c(sc(NC(=O)Cc3ccccc3)c2C#N)C1	inactive	
COc1ccc(C2(O)C(=O)Nc3ccccc32)cc1 (centres undefined)	inactive	
Cc1cccc(N2CCN(C(=O)COCc3cc(-c4ccc5c(c4)OCO5)on3)CC2)c1C	inactive	
CC(=O)c1cccc(NC(=O)c2cc(C)nn2-c2ccccc2)c1	inactive	
CN(CC(=O)Nc1ccc(F)cc1)CC(=O)N1CCCCC1	inactive	
C[C@@H]1CN(Cc2ccc3c(c2)CN(Cc2ccc(Oc4ncccn4)cc2)CCO3)C[C@H](C)O1		-11.8% [at 9.04 µM] (inactive)
CCCC(=O)Nc1nc2ccc(NC(=O)c3c(F)c(F)c(OC)c(F)c3F)cc2s1	0.92 µM (active)	
CCOc1ccc(S(=O)(=O)NCCC(=O)NNC(=O)c2ccc(F)cc2)cc1	inactive	
O=C(Nc1sc2c(c1-c1nc3ccccc3[nH]1)CCCC2)C1CC1	inactive	
CC1=NNC(=O)C1CC(=O)N/N=C/c1ccncc1 (centres undefined)	inactive	
C[C@@H](NC(=O)c1nc[nH]c1C(=O)N1CCN(C(=O)OC(C)(C)C)CC1)c1ccccc1	inactive	
CCc1nc(SCC(=O)Nc2ccccc2OC)n[nH]1	inactive	
CN(C)CCCN(C(=O)c1ccc(S(=O)(=O)N2CCCCCC2)cc1)c1nc2ccc(Br)cc2s1	11.6 µM (active)	
Cc1ccc(N2C(=O)C(Cc3ccccc3)NC2=S)cc1 (centres undefined)	inactive	
O=C1NC[C@H](CCCCN2C[C@H](Cc3ccccc3)N(Cc3ccccc3)C(=O)C2=O)N(CCc2ccc(O)cc2)C1=O	inactive	
Oc1ccccc1C=NC1CCCCC1N=Cc1ccccc1O (centres undefined)	inactive	
O=C(CCNC(=O)c1ccc(Br)cc1)NCCCc1ccccc1	inactive	
Cc1ccc(S(=O)(=O)N2CCOCC2)cc1NC(=O)COC(=O)c1cnccn1	inactive	
O=C(NN1C(=O)C2C(C1=O)C1C=CC2C12CC2)c1ccccc1Cl (centres undefined)	inactive	

From PubChem BioAssay AID686979 (National Center for Advancing Translational Sciences (NCATS), 2013)
